Source: PubChem BioAssay (Tox21)
Inconclusive results are not listed. The source made the active and inactive calls. Unless noted, calls come from the whole dose curve; as a rule, active = well fitted curve in the direction sought with a large enough effect in the repeat runs; inconclusive = weak or mixed curves; inactive = flat fitted curve, though single readings scatter.

What was measured:
[1] = qHTS assay to test for compound auto fluorescence at 535 nm (green) in HEK293 cells (AID 720680)
[2] = qHTS assay to test for compound auto fluorescence at 460 nm (blue) in HEK293 cell free culture (AID 720681)
Procedure, shortened: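 Test compounds were pinned into cell-free culture medium (DMEM with 10% FBS) and fluorescence was read directly at Ex/Em 405/460 nm. Signals were expressed as fluorescence equivalents of triamterene, with DMSO vehicle as control.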

[3] = qHTS assay to test for compound auto fluorescence at 535 nm (green) in HEK293 cell free culture (AID 720682)
Procedure, shortened: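 Green-label autofluorescence (485 nm excitation, 535 nm emission) measured on compound added to cell-free culture medium (DMEM, 10% FBS). Output is expressed relative to fluorescein.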

[4] = qHTS assay to test for compound auto fluorescence at 590 nm (red) in HEK293 cell free culture (AID 720683)
Procedure, shortened: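 Tox21 10K library compounds were pinned into cell-free DMEM with 10% FBS and fluorescence was read at excitation 540 nm. Activity is expressed as Rose Bengal sodium equivalency.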

[5] = qHTS assay to test for compound auto fluorescence at 590 nm (red) in HepG2 cell free culture (AID 720684)
Procedure, shortened: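 Red fluorescence (540 nm excitation, 590 nm emission) was measured after compound transfer into cell-free MEM supplemented with 10% FBS. Values are equivalencies against Rose Bengal sodium.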

[6] = qHTS assay to test for compound auto fluorescence at 460 nm (blue) in HepG2 cell free culture (AID 720685)
Procedure, shortened: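 Compound (23 nL) or DMSO pinned into cell-free MEM with 10% FBS; blue fluorescence read at 405/460 nm excitation/emission, expressed as auto-fluorescence equivalency to triamterene.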

[7] = qHTS assay to test for compound auto fluorescence at 535 nm (green) in HepG2 cell free culture (AID 720686)
[8] = qHTS assay to test for compound auto fluorescence at 460 nm (blue) in HepG2 cells (AID 720687)
Procedure, shortened: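 Cells (2,000/well in MEM with 10% FBS) attached overnight at 37 C, then were exposed to compound or DMSO for 1 hr at 37 C, 5% CO2. Fluorescence read at Ex/Em 405/460 nm, expressed as triamterene-equivalent signal.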

[9] = target: Glucocorticoid receptor (Homo sapiens) (UniProt P04150); experiment: qHTS assay to identify small molecule agonists of the glucocorticoid receptor (GR) signaling pathway (AID 720691; active = well fitted activation curve with a large enough effect in the signal ratio in the repeat runs, not every such curve was filed as active; the % refers to the signal ratio)
Procedure, shortened: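 Reporter read-out: fluorescence intensity following 2 h room-temperature LiveBLAzer B/G FRET substrate loading. Prior step: GR-bla HeLa cells held 4 h, then treated 18 h at 37 C.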

Measured: Potency

Chain of Glucocorticoid receptor (Homo sapiens) (P04150 whole entry, looked up): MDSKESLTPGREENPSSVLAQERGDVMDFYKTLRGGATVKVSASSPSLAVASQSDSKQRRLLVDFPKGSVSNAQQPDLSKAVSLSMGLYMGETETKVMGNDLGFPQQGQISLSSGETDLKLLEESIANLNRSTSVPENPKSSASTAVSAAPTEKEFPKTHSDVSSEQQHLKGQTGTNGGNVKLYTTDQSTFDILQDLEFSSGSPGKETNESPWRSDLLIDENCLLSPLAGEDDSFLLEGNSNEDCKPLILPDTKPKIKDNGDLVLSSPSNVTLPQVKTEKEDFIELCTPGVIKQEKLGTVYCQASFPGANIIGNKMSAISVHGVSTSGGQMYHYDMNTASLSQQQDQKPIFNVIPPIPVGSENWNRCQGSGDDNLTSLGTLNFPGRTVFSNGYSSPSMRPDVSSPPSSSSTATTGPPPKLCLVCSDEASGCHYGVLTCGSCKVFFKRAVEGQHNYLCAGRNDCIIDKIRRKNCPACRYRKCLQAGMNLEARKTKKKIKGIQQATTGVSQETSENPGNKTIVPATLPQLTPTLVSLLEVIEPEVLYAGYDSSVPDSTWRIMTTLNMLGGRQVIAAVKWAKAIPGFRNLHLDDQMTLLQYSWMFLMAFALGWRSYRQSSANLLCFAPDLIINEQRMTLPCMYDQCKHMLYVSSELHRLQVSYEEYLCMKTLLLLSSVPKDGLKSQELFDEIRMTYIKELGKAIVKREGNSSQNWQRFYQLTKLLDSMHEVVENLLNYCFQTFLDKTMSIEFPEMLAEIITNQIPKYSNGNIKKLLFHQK

Cl
not listed: [9]
inactive: all other assays above

CC(C)(c1ccccc1)c1ccc(O)cc1
not listed: [9]
inactive: all other assays above

CCC[CH2][Sn]([Cl])([Cl])[CH2]CCC
not listed: [9]
inactive: all other assays above

CSc1nc(NC(C)C)nc(NC(C)C)n1
not listed: [9]
inactive: all other assays above

CCOP(=S)(OCC)SCSC(C)(C)C
not listed: [9]
inactive: all other assays above

CC(C)(c1ccccc1)c1ccc(O)c(C(C)(C)c2ccccc2)c1
not listed: [9]
inactive: all other assays above

CCN(CC)C(=O)C(C)Oc1cccc2ccccc12 (stereo unspecified)
not listed: [9]
inactive: all other assays above

c1ccc2c(c1)Nc1ccccc1S2
not listed: [9]
inactive: all other assays above

CC1(C)Cc2cccc(O)c2O1
not listed: [9]
inactive: all other assays above

CC(C)(O)C(=O)Nc1ccc([N+](=O)[O-])c(C(F)(F)F)c1
not listed: [9]
inactive: all other assays above

COP(=S)(OC)SCn1nnc2ccccc2c1=O
not listed: [9]
inactive: all other assays above

N#Cc1c(Cl)c(Cl)c(Cl)c(C#N)c1Cl
not listed: [9]
inactive: all other assays above

Nc1ccc2ccccc2c1
not listed: [9]
inactive: all other assays above

CN(C)P(=O)(N(C)C)N(C)C
not listed: [9]
inactive: all other assays above

C[N+](C)(C)C
not listed: [9]
inactive: all other assays above

O=C(O)CF
not listed: [9]
inactive: all other assays above

COc1ccc(C=O)cc1OC
not listed: [9]
inactive: all other assays above

O=C1C(Cl)=C(Cl)C(=O)c2ccccc21
not listed: [9]
inactive: all other assays above

Nc1ccc([N+](=O)[O-])cc1N
not listed: [9]
inactive: all other assays above

CCCCCCCCCc1ccc(O)cc1
not listed: [9]
inactive: all other assays above

NN=C(N)N
not listed: [9]
inactive: all other assays above

CCC[CH2][Sn]([Cl])([CH2]CCC)[CH2]CCC
not listed: [9]
inactive: all other assays above

CCC(=O)Nc1ccc(Cl)c(Cl)c1
not listed: [9]
inactive: all other assays above

CS(=O)(=O)NC(=O)c1cc(Oc2ccc(C(F)(F)F)cc2Cl)ccc1[N+](=O)[O-]
not listed: [9]
inactive: all other assays above

C[N+](C)(C)CC(=O)O
not listed: [9]
inactive: all other assays above

C[N+](C)(C)CC(=O)[O-]
not listed: [9]
inactive: all other assays above

CC1(C)C(C(=O)OC(C#N)c2cccc(Oc3ccccc3)c2)C1(C)C (stereo unspecified)
not listed: [9]
inactive: all other assays above

C=C(C)C#N
not listed: [9]
inactive: all other assays above

Clc1cccc(C(Cl)(Cl)Cl)n1
not listed: [9]
inactive: all other assays above

O=S(=O)(O)C(F)(F)C(F)(F)C(F)(F)C(F)(F)C(F)(F)C(F)(F)C(F)(F)C(F)(F)F
not listed: [9]
inactive: all other assays above

C=CC(=O)OCC(CC)(COC(=O)C=C)COC(=O)C=C
not listed: [9]
inactive: all other assays above

[Cl-].[Cl-].[Cl-].[Fe+3]
not listed: [9]
inactive: all other assays above

O=C1Nc2ccc(Cl)cc2C(c2ccccc2)=NC1O (stereo unspecified)
not listed: [9]
inactive: all other assays above

CC(C)(O)C#N
not listed: [9]
inactive: all other assays above

Cc1cc(Cl)ccc1N=CN(C)C
not listed: [9]
inactive: all other assays above

Clc1ccccc1-c1nnc(-c2ccccc2Cl)nn1
not listed: [9]
inactive: all other assays above

COP(=S)(OC)Oc1ccc(Sc2ccc(OP(=S)(OC)OC)cc2)cc1
not listed: [9]
inactive: all other assays above

CC1=C(C(=O)Nc2ccccc2)SCCO1
inactive: all assays above

CC(C)Nc1ccc(Nc2ccccc2)cc1
inactive: all assays above

ClCC(Cl)CCl
inactive: all assays above

c1ccc(C2CO2)cc1 (stereo unspecified)
inactive: all assays above

N#CCCCCC#N
inactive: all assays above

Cc1cccc(N=Nc2ccc(N(C)C)cc2)c1
inactive: all assays above

CCOP(=S)(OCC)SCn1c(=O)oc2cc(Cl)ccc21
inactive: all assays above

CCOP(=S)(OCC)OP(=S)(OCC)OCC
inactive: all assays above

CCCCOCCOC(C)=O
inactive: all assays above

O=[N+]([O-])c1ccc(Cl)c([N+](=O)[O-])c1
not listed: [9]
inactive: all other assays above

ClCc1ccccn1
inactive: all assays above

[CH3][Sn]([Cl])([Cl])[Cl]
inactive: all assays above

ClC(Cl)(Cl)Br
inactive: all assays above

CC(C)Nc1nc(Cl)nc(NC(C)C)n1
not listed: [9]
inactive: all other assays above

NC(=O)CN1CCCC1=O
inactive: all assays above

CC[n+]1c(-c2ccccc2)c2cc(N)ccc2c2ccc(N)cc21
not listed: [9]
inactive: all other assays above

CNC(=O)CSP(=S)(OC)OC
not listed: [9]
inactive: all other assays above

CC(C)=CC1C(C(=O)OCc2cccc(Oc3ccccc3)c2)C1(C)C (stereo unspecified)
inactive: all assays above

CCCCOC(=O)COC(=O)c1ccccc1C(=O)OCCCC
inactive: all assays above

CN(C)c1nc(=O)n(C2CCCCC2)c(=O)n1C
not listed: [9]
inactive: all other assays above

Oc1ccc(Cl)cc1Cc1ccccc1
not listed: [9]
inactive: all other assays above

CCOP(=O)(O)OCC (tested in a mixture with another compound)
not listed: [9]
inactive: all other assays above

CC(C)COC(=O)c1ccccc1C(=O)OCC(C)C
inactive: all assays above
